Test [1] is described as follows: compounds binding Alexa647 anti-His antibody – biochemical, small-molecule microarray, 635 nm fluorescence, artefact control for SMM control protein annotation, primary screen (AID 1128).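 Note: score merges feature fluorescence with signal-to-noise for each printed compound spot.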 The conditions noted are these: higher = more signal.
For test [2], the system named is Human papillomavirus type 1a E7 protein (residues 1-88). The experiment in a line: HPV1a E7 small-molecule binders, primary screen, biochemical, small-molecule microarray, residues 1-88, 635 nm (AID 1129). The note with it: small-molecule microarray binding, fluorescence 635 nm; higher = more signal.
The target of test [3] is Focal adhesion kinase 1 (Homo sapiens) (UniProt Q05397). The experiment in a line: PTK2 protein binding on printed compound slides – biochemical, small-molecule microarray, 635/667 nm fluorescence, BSA, DTT, primary screen (AID 1130).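 Note: composite of spot emission at 667 nm and signal to noise over triplicate slides.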 The conditions noted are these: 635 nm fluorescence, higher = more signal.
Test [4] has as its system Fibrinogen (Alexa647-labelled). The experiment in a line: Alexa647-fibrinogen binding to printed small molecules – biochemical, small-molecule microarray, 635/667 nm fluorescence, artefact control for SMM control-protein annotation, profiling panel (AID 1131).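 Note: z-score merges 667 nm fluorescence with per-spot signal-to-noise over triplicate slides.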 The conditions noted are these: fibrinogen-A647 binding fluorescence, higher = more signal.
Test [5] deals with Follistatin (Homo sapiens) (UniProt P19883). The experiment in a line: FST protein binding to printed compounds – biochemical, small-molecule microarray, 635/667 nm fluorescence, primary screen (AID 1132). The note with it: 635 nm fluorescence, higher = more signal.
For test [6], the target named is Fibroblast growth factor 2 (Homo sapiens) (UniProt P09038). The experiment in a line: basic fibroblast growth factor binding to printed compounds – biochemical, small-molecule microarray, 635/667 nm fluorescence, primary screen (AID 1133). The note with it: FGF2, fluorescence 635/667, higher = more signal.
A short description of test [7]: JC-1 mitochondrial potential readout, lung cancer cells – cell-based, A549, JC-1 fluorescence, basal, 24 h, 100 nL, profiling panel (AID 1138).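 Note: A549 lung adenocarcinoma cells under basal conditions with no added stimulus; test concentration not given here.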 The note with it: higher = more signal.
In test [8] the test system is Lefty1. The experiment in a line: Lefty1 protein binding to printed compounds – biochemical, small-molecule microarray, 635/667 nm fluorescence, primary screen (AID 1139). The note with it: fluorescence 635/667, higher = more signal.
Test [9] relates to wheat germ agglutinin (Triticum aestivum), Alexa647-labelled. The experiment in a line: Alexa647-WGA lectin binding to printed small molecules – biochemical, small-molecule microarray, 635/667 nm fluorescence, artefact control for SMM control-protein annotation, profiling panel (AID 1140).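 Note: score merges 667 nm feature emission with signal to noise over triplicate slides.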 The note with it: WGA-A647 binding, 635 nm fluorescence, higher = more signal.
The target of test [10] is Luciferin 4-monooxygenase (Photinus pyralis) (UniProt P08659). The experiment in a line: inhibition of purified Photinus pyralis luciferase – biochemical, luminescence, purified enzyme, 2006 set, primary screen (AID 1141).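 Note: cell-free assay with purified firefly luciferase at 100 ng per well in PBS; test concentration not given here.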 The note with it: purified firefly luciferase, SteadyGlo luminescence, 30 min; higher = more signal, called active from +8 up or from −8 down.
The test system of test [11] is Wnt5a (protein binding on small-molecule microarray). The experiment in a line: small molecules binding Wnt5a protein – biophysical, small-molecule microarray, 635/667 nm fluorescence, primary screen (AID 1142).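 Note: fluorescence read at 667 nm with signal to noise per printed feature.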 The conditions noted are these: 635 nm fluorescence, higher = more signal.
Test [12] can be described thus: ATP-based viability of Huh7 replicon cells – cell-based, CellTiter-Glo luminescence, basal, 48 h, cytotoxicity control for HCV replication inhibitor project, primary screen (AID 1143).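 Note: Huh7 hepatoma cells carrying a hepatitis C replication reporter with no stimulus; test concentration not given here.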 The conditions noted are these: higher = more signal, called active from +8 up or from −8 down.
Test [13] in a line: Pseudomonas biofilm growth suppression – PAO1 strain, BacTiter-Glo luminescence, LB-PBS, primary screen (AID 1144). The conditions noted are these: P. aeruginosa PAO1 biofilm, 12 h, higher = more signal.
The nature of test [14]: basal CRE-LacZ reporter activity in PC12 – cell-based, unstimulated, primary screen (AID 1145). The conditions noted are these: no forskolin, luminescence, 4.5 h, higher = more signal, called active from +8 up or from −8 down.
Test [15] in a line: forskolin-driven CRE-LacZ activity in PC12 – cell-based, CRE-LacZ reporter, forskolin-stimulated, primary screen (AID 1146).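 Note: PC12 cells with 6xCRE LacZ reporter stimulated by forskolin 10 µM; beta-galactosidase reporter signal reflecting CREB driven transcription.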 The note with it: luminescence, 4.5 h, higher = more signal, called active from +8 up or from −8 down.
Test [16] addresses Streptavidin (Streptomyces avidinii) (UniProt P22629). The experiment in a line: compounds binding control protein streptavidin – biophysical, small-molecule microarray, 635/667 nm fluorescence, artefact control for SMM compound annotation, primary screen (AID 1147).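 Note: signal reflects streptavidin binding to arrayed compounds as a control protein.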 The conditions noted are these: higher = more signal.
The nature of test [17]: probe aInhba binding on compound microarray – biochemical, small-molecule microarray, 635/667 nm fluorescence, primary screen (AID 1148).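 Note: score merges 667nm spot fluorescence with signal-to-noise for antibody binding to printed compounds.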 The conditions noted are these: higher = more signal.
Test [18] has as its target Torsin-1A (Homo sapiens) (UniProt O14656). The experiment in a line: TOR1A wild-type binding on microarray – cell lysate, small-molecule microarray, lysate, 635/667 nm, primary screen (AID 1149). The conditions noted are these: COS7 hTOR1A-WT lysate, 635 nm fluorescence, higher = more signal.
Test [19] has the same target. The experiment in a line: torsin A mutant lysate binding on microarrays – cell lysate, small-molecule microarray, COS7 lysate, 635/667 nm fluorescence, primary screen (AID 1150).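 Note: score pools 667 nm emission and signal to noise measuring lysate protein binding.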 The conditions noted are these: COS7 hTOR1A mutant lysate, 635 nm fluorescence, higher = more signal.
Test [20] relates to Sonic hedgehog protein (Shh). The experiment in a line: Sonic hedgehog microarray binding compounds – biochemical, small-molecule microarray, 635/667 nm fluorescence, primary screen (AID 1151).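 Note: Shh protein binding to compounds spotted on small-molecule microarray slides; score combines spot fluorescence intensity with signal-to-noise across triplicate slides.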 The conditions noted are these: 635 nm fluorescence, higher = more signal.

Structures are written as SMILES. Calls of active or inactive are those of the source. Unless noted, the rule behind the calls is not given here.

Sequence of Streptavidin (Streptomyces avidinii) (P22629 whole entry, looked up): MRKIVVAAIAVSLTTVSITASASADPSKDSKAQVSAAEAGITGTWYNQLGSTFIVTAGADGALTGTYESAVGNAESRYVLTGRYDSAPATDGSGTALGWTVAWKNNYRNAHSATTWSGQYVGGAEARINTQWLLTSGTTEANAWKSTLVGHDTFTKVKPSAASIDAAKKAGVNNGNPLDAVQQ
Sequence of Follistatin (Homo sapiens) (P19883 whole entry, looked up): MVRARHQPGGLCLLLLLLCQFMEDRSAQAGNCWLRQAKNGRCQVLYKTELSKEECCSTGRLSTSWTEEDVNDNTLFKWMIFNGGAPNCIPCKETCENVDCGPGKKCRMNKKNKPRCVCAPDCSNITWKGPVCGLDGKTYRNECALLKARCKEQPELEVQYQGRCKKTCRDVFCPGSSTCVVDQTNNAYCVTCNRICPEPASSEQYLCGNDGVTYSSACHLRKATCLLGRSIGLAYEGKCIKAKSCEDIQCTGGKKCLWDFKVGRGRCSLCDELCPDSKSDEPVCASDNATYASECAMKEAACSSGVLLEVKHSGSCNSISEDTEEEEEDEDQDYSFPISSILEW
Sequence of Torsin-1A (Homo sapiens) (O14656 whole entry, looked up): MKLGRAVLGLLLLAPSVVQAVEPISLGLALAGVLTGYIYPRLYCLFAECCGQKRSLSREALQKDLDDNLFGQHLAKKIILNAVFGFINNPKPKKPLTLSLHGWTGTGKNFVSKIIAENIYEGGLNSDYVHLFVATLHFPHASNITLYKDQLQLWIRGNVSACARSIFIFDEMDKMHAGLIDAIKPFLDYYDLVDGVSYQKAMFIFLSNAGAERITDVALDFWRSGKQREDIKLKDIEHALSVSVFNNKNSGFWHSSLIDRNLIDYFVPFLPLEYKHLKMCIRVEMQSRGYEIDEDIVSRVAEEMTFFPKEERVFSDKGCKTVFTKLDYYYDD
Sequence of Fibroblast growth factor 2 (Homo sapiens) (P09038 whole entry, looked up): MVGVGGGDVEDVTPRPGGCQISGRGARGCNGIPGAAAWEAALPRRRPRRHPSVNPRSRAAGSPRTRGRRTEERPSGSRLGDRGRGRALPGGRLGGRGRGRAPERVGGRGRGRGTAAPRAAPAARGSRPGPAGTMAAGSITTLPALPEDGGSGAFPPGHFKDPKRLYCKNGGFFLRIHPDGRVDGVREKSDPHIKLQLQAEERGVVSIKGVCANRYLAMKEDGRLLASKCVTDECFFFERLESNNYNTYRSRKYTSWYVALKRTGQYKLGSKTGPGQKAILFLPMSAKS
Sequence of Focal adhesion kinase 1 (Homo sapiens) (Q05397 whole entry, looked up): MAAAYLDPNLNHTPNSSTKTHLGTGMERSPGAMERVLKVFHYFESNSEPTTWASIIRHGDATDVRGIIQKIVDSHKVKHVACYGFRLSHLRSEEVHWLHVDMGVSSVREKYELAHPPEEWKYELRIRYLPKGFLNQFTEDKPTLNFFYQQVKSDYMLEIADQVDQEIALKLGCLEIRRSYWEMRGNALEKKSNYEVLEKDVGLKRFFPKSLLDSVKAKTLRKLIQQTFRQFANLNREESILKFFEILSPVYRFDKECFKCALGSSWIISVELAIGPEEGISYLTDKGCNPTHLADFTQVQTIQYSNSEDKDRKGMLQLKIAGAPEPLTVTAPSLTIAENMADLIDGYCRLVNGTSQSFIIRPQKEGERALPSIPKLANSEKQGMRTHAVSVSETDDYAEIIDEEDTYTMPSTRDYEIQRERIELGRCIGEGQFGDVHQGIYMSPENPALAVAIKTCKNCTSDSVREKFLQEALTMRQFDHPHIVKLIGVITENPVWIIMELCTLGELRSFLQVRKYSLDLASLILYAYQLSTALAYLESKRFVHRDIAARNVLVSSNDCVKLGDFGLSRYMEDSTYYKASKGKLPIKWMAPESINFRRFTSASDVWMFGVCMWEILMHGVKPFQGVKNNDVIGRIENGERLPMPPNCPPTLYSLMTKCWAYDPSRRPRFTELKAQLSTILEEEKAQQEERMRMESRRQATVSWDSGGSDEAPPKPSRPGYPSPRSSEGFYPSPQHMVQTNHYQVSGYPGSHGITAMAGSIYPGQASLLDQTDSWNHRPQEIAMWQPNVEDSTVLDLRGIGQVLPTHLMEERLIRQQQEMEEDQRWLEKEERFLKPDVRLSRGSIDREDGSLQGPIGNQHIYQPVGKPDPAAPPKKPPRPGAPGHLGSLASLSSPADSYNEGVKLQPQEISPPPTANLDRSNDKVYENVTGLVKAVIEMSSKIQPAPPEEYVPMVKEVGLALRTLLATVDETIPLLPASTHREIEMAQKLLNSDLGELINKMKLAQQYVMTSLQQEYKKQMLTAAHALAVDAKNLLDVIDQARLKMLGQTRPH
Sequence of Luciferin 4-monooxygenase (Photinus pyralis) (P08659 whole entry, looked up): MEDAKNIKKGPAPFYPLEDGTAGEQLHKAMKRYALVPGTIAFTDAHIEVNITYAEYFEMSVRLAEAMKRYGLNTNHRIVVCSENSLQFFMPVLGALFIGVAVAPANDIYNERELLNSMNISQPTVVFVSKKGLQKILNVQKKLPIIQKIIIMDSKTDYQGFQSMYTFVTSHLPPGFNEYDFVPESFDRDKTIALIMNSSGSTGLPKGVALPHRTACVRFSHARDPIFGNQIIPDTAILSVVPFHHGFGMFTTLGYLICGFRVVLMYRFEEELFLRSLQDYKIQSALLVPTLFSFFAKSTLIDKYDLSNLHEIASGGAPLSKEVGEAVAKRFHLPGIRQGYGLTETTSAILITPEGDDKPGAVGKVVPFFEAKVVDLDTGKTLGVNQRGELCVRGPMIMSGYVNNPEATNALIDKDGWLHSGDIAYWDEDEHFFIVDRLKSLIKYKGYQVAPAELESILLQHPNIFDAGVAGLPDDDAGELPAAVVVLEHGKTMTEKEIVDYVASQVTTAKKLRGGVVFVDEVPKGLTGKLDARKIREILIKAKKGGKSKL

On to `CN(C)C(=O)[C@@]1(Cc2ccccc2N=[N+]=[N-])N=C(c2ccc(OCCCO)cc2)O[C@H]1c1ccccc1`, for which the composite z-score in test [1] amounted to 1.78; in [2] it was 1.25; in test [3], 0.235; in test [4], 0.992; in test [5], 1.15; in test [6], 1.37. In addition, the composite z-score in [8] is -0.442; in test [9], 1.22; in [11], 0.797; in test [16] it was 1.84; in test [17], 0.841; in test [18] it was 0.106. Besides, the composite z-score was 0.401 in test [19] and -0.361 in test [20]. Also, the z-score in [7] was -0.238; in test [10], -2.17 (inactive); in [12], -4.41 (inactive); in test [13] it was -1.63 (inactive); in [14], 0.872 (inactive); in test [15], 0.361 (inactive).

Consider `C=CCC(OC(C)=O)[C@@H]1[C@@H](N(Cc2ccc(-c3cccc(C(F)(F)F)c3)o2)C(=O)c2ccc(C)cc2)c2cc(OCCCO)ccc2N1C(=O)Cc1ccc(OC)cc1` (stereo not given in full), for which the composite z-score in [1] is -0.139; in test [2], -0.269; in test [3], -0.542; in test [4], -0.366; in test [5], 1.02; in test [6], -0.289. Moreover, the composite z-score is 0.189 in test [8]; 0.0232 in [9]; 0.058 in test [11]; -0.109 in test [16]; -0.128 in [17]; -0.425 in test [18]. The composite z-score in [19] was determined as 0.197; in test [20], 1.53. For the same molecule, the z-score was 1.36 in test [7]; 0.147 (inactive) in test [10]; -0.159 (inactive) in test [12]; -0.853 (inactive) in test [13]; -0.477 (inactive) in test [14]; 0.514 (inactive) in test [15].

In the case of `CC(C)[C@H]1NC(=O)[C@@]23C(=O)N[C@@H](Cc4ccccc4)C2[C@H](C)[C@@]2(C)O[C@H]2C3/C=C/C/C=C\CNC(=O)[C@H](Cc2ccccc2)NC1=O` (stereo not given in full), the composite z-score in test [1] amounted to 0.591; in [2], 0.973; in [3], 0.117; in test [4], 0.982; in test [5], 1.31; in test [6], 1.42. Also, the composite z-score in [8] worked out at 1.57; in test [9], 0.489; in [11] it was 0.566; in [16], 0.852; in test [17], 0.0528; in test [18], 1.3. In addition, the figures for the composite z-score in test [19] and in test [20] were 0.629 and 1.96, respectively. The z-score is -0.182 in [7]; -0.894 (inactive) in [10]; -2.56 (inactive) in test [12]; 1.12 (inactive) in test [13]; 1.57 (inactive) in [14]; -0.513 (inactive) in test [15].

`CC(CO)N1C(=O)[C@@H]2[C@H]3C(=O)OCC=C[C@H]3OC23C=CCN(c2ccc(Cl)cc2)C(=O)[C@@H]13` (stereo not given in full): the composite z-score is -0.715 in test [1]; -1.39 in [2]; 0.0657 in [3]; -2.3 in test [4]; -2.57 in [5]; -1.07 in test [6]. For the same molecule, the composite z-score is -2.1 in test [8]; -1.81 in test [9]; -0.691 in test [11]; -2.13 in [16]; -0.26 in test [17]; -2.73 in test [18]. Also, the results for the composite z-score in test [19] and in [20] were -2.95 and -0.721, respectively. For the same molecule, the z-score in [7] is 1.18; in [10] it was -0.619 (inactive); in test [12], 0.359 (inactive); in [13], 2.78 (inactive); in [14], 0.866 (inactive); in test [15] it was 0.154 (inactive).

For `CCOC(=O)C1=CCC(c2ccccc2)N(S(=O)(=O)c2ccc([N+](=O)[O-])cc2)C1` (stereo not given), the composite z-score is 0.927 in test [1]; 1.12 in [2]; 0.2 in [3]; -0.773 in test [4]; 0.0227 in test [5]; -0.169 in [6]. Also, the composite z-score in test [8] is -0.111; in test [9], 0.599; in test [11], -0.206; in test [16], 0.108; in test [17], -0.128; in [18], 0.331. The composite z-score in test [19] was 0.458; in test [20], 0.188. Further, the z-score was 0.0562 in test [7]; 0.864 (inactive) in [10]; -3.61 (inactive) in test [12]; 0.697 (inactive) in test [13]; 1.23 (inactive) in test [14]; -0.536 (inactive) in [15].

For the origin of these results see PubChem BioAssay.
